This is part of a sample that, as a whole, favours compounds with a hit. Of some 83,000 tested, about 20% had one in any assay.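 Testing used 96-well plates and a 48-hour single-concentration exposure. Example: -40 means 40% of the starting cells died.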 Values without a mark were called inactive. The source made the active and inactive calls. Rule for the calls: active = growth percent below 10; inactive = the rest.
Assays:
Test in all cases: NCI-60 one-dose screen, 48 h (100 = growth as untreated, 0 = no growth, -100 = all killed)
Settings in all cases: 10 µM unless noted
[1] = tested on: NCI-H23 lung
[2] = tested on: NCI-H226 lung
[3] = tested on: NCI-H322M lung
[4] = tested on: HOP-62 NSCLC
[5] = tested on: NCI-H460 lung
[6] = tested on: NCI-H522 lung
[7] = tested on: A549/ATCC NSCLC
[8] = tested on: 786-0 renal
[9] = tested on: COLO 205 colon
[10] = tested on: DU-145 prostate
[11] = tested on: K-562 leukemia
[12] = tested on: MALME-3M melanoma
[13] = tested on: MDA-MB-231 breast
[14] = tested on: RXF 393 renal
[15] = tested on: SF-268 CNS
[16] = tested on: SF-295 CNS
[17] = tested on: SF-539 CNS
[18] = tested on: UACC-257 melanoma
[19] = tested on: M14 melanoma

Compound	growth [1]	growth [2]	growth [3]	growth [4]	growth [5]	growth [6]	growth [7]	growth [8]	growth [9]	growth [10]	growth [11]	growth [12]	growth [13]	growth [14]	growth [15]	growth [16]	growth [17]	growth [18]	growth [19]
O=C(/C=C/c1ccc(F)cc1)N1CCN(C(=O)/C=C/c2ccc(C(F)(F)F)cc2)CC1	106%	108%	106%	109%	116%	92%	96.9%	107%	126%	109%	104%	98.6%	96.8%	120%	114%	119%	123%	97.3%	97.4%
NC(N)=N/N=C/c1cccc(Cl)c1Cl	86.9%	84.8%	96.9%	82.5%	64.2%	80.8%	87.9%	83.6%	-33.1% (active)	69.3%	4.22% (active)	94.9%	81.6%	81.3%	69.5%	109%	96.4%	70.1%	62.7%
NC(=O)c1ccc[n+](Cc2ccccc2)c1	96.1%	102%	104%	127%	108%	99.3%	94.3%	109%	112%	101%	113%	75.4%	105%	97.6%	107%	109%	96.7%	95.3%	96.3%
C=C1C(=O)O[C@H]2[C@H]1CC/C(COC(=O)NCc1cn(C)c3ccccc13)=C\CC[C@@]1(C)O[C@@H]21	38.4%	35.8%	80.6%	32.8%	5.72% (active)	-80.2% (active)	21%	-87.8% (active)	-75.3% (active)	-42.6% (active)	-16.5% (active)	-34.3% (active)	-8.6% (active)	-93.7% (active)	24.2%	63.2%	-34.6% (active)	-15% (active)	-42.1% (active)
c1ccc2oc(-c3cnc4nonc4n3)cc2c1	94.8%	92.1%	87.7%	84.7%	95.8%	78.3%	96.4%	103%	103%	114%	103%	105%	87.9%	112%	99.7%	103%	101%	99.2%	106%
O=c1c2cc(Cl)ccc2oc2ccc(OCCCCCN3CCCCCC3)cc12	87.5%	90.1%	89.6%	79.7%	63%	80.2%	61.2%	70.2%	76.7%	91.9%	34.6%	114%	84.4%	84.4%	87.4%	97.5%	94.1%	83.7%	45.2%
C[Si](C)(C)C(c1ccccc1)c1ccccc1	99.5%	113%	105%	105%	106%	98.2%	91.1%	110%	105%	102%	86.7%	90.2%	123%	126%	104%	109%	111%	109%	108%
CCC1=CC2CN(C1)Cc1c([nH]c3ccccc13)[C@@](C(=O)OC)(c1cc3c(cc1OC)N(C)[C@H]1[C@@](O)(C(=O)OC)[C@H](OC(C)=O)[C@]4(CC)C=CCN5CC[C@]31[C@@H]54)C2 (some centres not stated)	3.64% (active)	-1.33% (active)	70%	19.8%	3.4% (active)	-4.74% (active)	11%	-8.81% (active)	-75% (active)	-30.1% (active)	17%	44.5%	30.3%	47.1%	17.4%	15.4%	6.49% (active)	59.1%	-36.8% (active)
CC(C)(C)[Si](C)(C)OC1[C@@H](O[Si](C)(C)C(C)(C)C)[C@@H](CNC(=O)NC(=O)NC(=O)CCl)O[C@H]1n1cnc2c(NC(=O)Nc3ccccc3)ncnc21 (some centres not stated)	-35.6% (active)	88.2%	103%	36.7%	43.5%	-78.6% (active)	55.8%	26.6%	57.1%	87.5%	47.1%	-78.7% (active)	-28.3% (active)	21.9%	47.1%	-20.6% (active)	82.7%	97.8%	64.7%
CC(C)(C)[Si](C)(C)OC1[C@@H](O[Si](C)(C)C(C)(C)C)[C@@H](CNC(=O)NC(=O)NC(=O)CI)O[C@H]1n1cnc2c(NC(=O)Nc3ccccc3)ncnc21 (some centres not stated)	-51.8% (active)	108%	111%	2.91% (active)	78.8%	-80.4% (active)	65.5%	7.17% (active)	45.2%	90.7%	52.3%	-83.3% (active)	-49.7% (active)	-5.13% (active)	26.4%	-56.8% (active)	-63.2% (active)	105%	73.1%
O=C(Cc1ccc([N+](=O)[O-])cc1)Oc1ccccc1	109%	111%	103%	102%	114%	97.2%	111%	104%	109%	129%	104%	146%	108%	122%	111%	121%	105%	110%	106%
CC[C@H](C)[C@H](N)C(=O)O	111%	96.5%	96.9%	102%	108%	101%	103%	112%	103%	106%	122%	103%	97.7%	96.8%	105%	104%	100%	119%	105%
COc1ccc2[nH]cc(C3(c4c[nH]c5ccc(OC)cc45)C(=O)Nc4ccc(Cl)cc43)c2c1	80.3%	108%	85.5%	85.2%	6.57% (active)	65.7%	63.6%	74.1%	69.2%	66.9%	6.2% (active)	78.9%	82.4%	94.5%	40.8%	59.6%	74.8%	86.5%	73.8%
CC(C)OC1OC(OC(C)C)C(OC(C)C)OC1OC(C)C (configuration not stated)	94.9%	99.9%	98.1%	123%	104%	70.9%	92.4%	99.4%	112%	112%	92.5%	119%	91.8%	127%	96.5%	109%	105%	92.2%	99.2%
CCCCCCCC/C=C\CCCCCCCC(=O)OCCCCCC	98.4%	94.7%	111%	121%	111%	104%	90.6%	105%	124%	103%	100%	120%	136%	104%	108%	95.6%	109%	95.7%	112%
COC1(OC)C2(Cl)CCC1(Cl)C(Cl)=C2Cl	99.4%	98.2%	100%	129%	106%	97%	95.6%	102%	128%	108%	110%	99.4%	106%	107%	106%	105%	101%	93.2%	96.9%
c1cn2cc(-c3ccc4ncn(C5CCCCC5)c4c3)nc(-c3ccc4c(c3)ncn4C3CCCCC3)c2n1	-41.5% (active)	-56.4% (active)	1.23% (active)	-55.4% (active)	-48.5% (active)	-52.6% (active)	-44.9% (active)	-47.1% (active)	-64.4% (active)	-59.1% (active)	-4.74% (active)	-14.3% (active)	-68.7% (active)	-89.1% (active)	-67% (active)	-86.5% (active)	-82.1% (active)	-71.5% (active)	-50.8% (active)

Compound	growth [1]	growth [2]	growth [3]	growth [4]	growth [5]	growth [6]	growth [7]	growth [8]	growth [9]	growth [10]	growth [11]	growth [12]	growth [13]	growth [14]	growth [15]	growth [16]	growth [17]	growth [18]	growth [19]
COc1cc(C2CC(c3ccccc3)=NN2C=O)ccc1Oc1ccnc2cc(Cl)ccc12 (configuration not stated)	36.7%	46.6%	100%	74.2%	73.8%	42.7%	56%	79.9%	101%	77.9%	51.1%	52.7%	74.6%	98.9%	65.6%	43.3%	79.8%	31.6%	54.9%
O=C1C(Cl)=C(Nc2cccc3ccccc23)C(=O)c2ccccc21	73.6%	87.8%	83.1%	84.9%	90.7%	44.7%	87.9%	90%	88.9%	111%	26.6%	53.4%	57.5%	120%	85.5%	95.1%	107%	74.7%	87.8%
Clc1cc(Cl)cc(-c2cnc3nonc3n2)c1	77.3%	104%	95.1%	87.4%	106%	-69.3% (active)	103%	93.2%	72.5%	97.9%	79%	76.9%	89.7%	108%	93.5%	99.8%	107%	89.9%	90.2%
CC(C)N(C(=S)SSC(=S)N(C(C)C)C(C)C)C(C)C	101%	109%	108%	104%	110%	75.7%	95.9%	101%	112%	109%	73.3%	101%	119%	120%	103%	101%	108%	93.4%	101%
Cc1ccc(C)c2c1SC1=NNC(Oc3ccc(Cl)cc3)=C(C#N)C(=N)N12	92.7%	94.2%	101%	103%	99.9%	87.9%	108%	110%	105%	112%	95.1%	123%	99.6%	118%	113%	93.7%	103%	101%	107%
CC(C)c1cccc(C#N)c1	92.8%	101%	109%	111%	103%	107%	93.5%	102%	115%	104%	109%	113%	102%	102%	107%	107%	109%	93.4%	95.2%
O=C1Nc2ccc(Cl)cc2/C1=C\c1c(-c2ccc(F)cc2)nc2ccccn12	-20.1% (active)	-30.8% (active)	43.6%	-10.3% (active)	6.88% (active)	11.4%	23.7%	24.6%	45.7%	-19% (active)	-39.5% (active)	16.6%	45.9%	-13.4% (active)	5.15% (active)	-41% (active)	-31.2% (active)	75.6%	-9.52% (active)
CC(C)(C)[Si](C)(C)OC1[C@@H](CNC(N)=O)O[C@@H](n2cnc3c(NC(=O)Nc4ccccc4)ncnc32)[C@H]1O[Si](C)(C)C(C)(C)C (some centres not stated)	62.4%	75.9%	119%	78.1%	5.08% (active)	63.8%	37.6%	58.8%	9.85% (active)	72.6%	35.2%	75.4%	77.9%	6.77% (active)	48.3%	64.7%	68.1%	78.6%	54.3%
OC(COCc1ccccc1)COCc1ccccc1	110%	106%	112%	106%	112%	100%	99.9%	108%	110%	122%	99.3%	105%	108%	119%	115%	108%	110%	97.9%	103%
COc1cc2ncnc(Nc3ccc(S(=O)(=O)Nc4nccs4)cc3)c2cc1OCCCN1CCOCC1	104%	99.7%	102%	93.3%	105%	88.6%	103%	108%	103%	110%	106%	99.8%	99.2%	111%	98.3%	108%	98.6%	101%	107%
COC(=O)CSc1ccc(Cl)cc1	102%	123%	102%	107%	109%	92.2%	98%	95.3%	108%	111%	89.6%	95.5%	116%	136%	119%	107%	97.3%	104%	103%
Clc1ccc(-c2cnc3nonc3n2)s1	74.3%	100%	96.6%	84.5%	92.6%	53.5%	85%	86.1%	67.6%	89.7%	41.7%	83%	85.2%	109%	82.7%	92.8%	97.5%	64.4%	86.6%
CCCCCCCCCCCC1=NC(C)(C)CN1CC(C)O (configuration not stated)	64.1%	92.8%	92.2%	60.2%	62.6%	57%	85.4%	69.1%	-97.5% (active)	80.1%	-44.6% (active)	79%	44%	28.9%	60.1%	93.3%	63.8%	59.5%	-2.07% (active)
N/C(=N\OC(=O)c1ccccc1)C(Cc1ccccc1)C(=O)NOC(=O)c1ccccc1 (configuration not stated)	46.6%	95.1%	89%	1.55% (active)	5.54% (active)	-53.7% (active)	-60.3% (active)	48.7%	69.3%	16.2%	-6.89% (active)	59.2%	70.7%	53.4%	1.91% (active)	-14.7% (active)	13.6%	88.8%	48.3%
COc1ccc2nc(C)cc(Sc3nc4ccccc4s3)c2c1	29.4%	39.5%	60%	57.5%	34.6%	-20.9% (active)	35.7%	73.8%	33.7%	37.3%	4.93% (active)	25.7%	27.9%	-16.5% (active)	42.7%	82.5%	55.4%	49%	65.5%
COc1cccc(/C=N\Nc2ccc([N+](=O)[O-])cn2)c1O	38%	81.5%	32%	46.4%	18%	12.7%	57%	64.5%	134%	51.6%	44.1%	60.9%	42.4%	72.8%	37.1%	3.86% (active)	50.6%	16.2%	38.8%
